Screening data from PubChem.
Hck-Nef inh: human Hck-Nef kinase inhibition; P08631; hit rate 0.68% among 220,000; Recombinant Hck-YEEI plus Nef, Z-Lyte FRET kinase assay; inhibition, % at 20 µM;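 active = Hck-Nef kinase inhibition above about 50%, limit read from the data; inactive = inhibition below that limit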
Target sequence (P08631 whole entry, looked up): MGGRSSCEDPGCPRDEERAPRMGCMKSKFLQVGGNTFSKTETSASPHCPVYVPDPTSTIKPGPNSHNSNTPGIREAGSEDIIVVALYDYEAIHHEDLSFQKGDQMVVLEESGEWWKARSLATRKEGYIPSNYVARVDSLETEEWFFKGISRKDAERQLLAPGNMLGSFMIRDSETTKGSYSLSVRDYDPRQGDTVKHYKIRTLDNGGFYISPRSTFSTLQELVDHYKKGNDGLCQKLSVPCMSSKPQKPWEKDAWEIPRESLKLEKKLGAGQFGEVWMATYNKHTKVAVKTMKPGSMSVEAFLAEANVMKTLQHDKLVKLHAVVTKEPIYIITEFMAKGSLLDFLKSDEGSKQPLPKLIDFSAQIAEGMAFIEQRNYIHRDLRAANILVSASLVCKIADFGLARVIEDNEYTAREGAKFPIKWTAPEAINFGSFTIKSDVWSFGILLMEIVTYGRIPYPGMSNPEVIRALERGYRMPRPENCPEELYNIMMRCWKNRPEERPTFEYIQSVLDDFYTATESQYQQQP
14-3-3 Bad PPI: disrupts binding of bovine 14-3-3 zeta to phospho-Bad peptide | inhibition, % at 21.7 µM | hit rate 0.71% among 220,000 | TR-FRET 14-3-3zeta/Dy647-pBad peptide displacement, 1 h | P63103;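 active = inhibition above about 70%, limit read from the data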
eIF4E-4G inh: blocks eIF4E binding to eIF4G; P63073+Q04637; TR-FRET eIF4E-eIF4GI(517-606) binding, 2 h; inhibition, % at 21.7 µM; hit rate 0.37% among 220,000;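 active = inhibition above about 30%, limit read from the data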
Mcl1-Noxa inh: Mcl-1/Noxa interaction inhibition; Q07820; TR-FRET Mcl-1/Noxa peptide binding, 2 h; inhibition, % at 21.7 µM; hit rate 1.5% among 220,000; AID 1022;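 active = compounds that cut the protein-peptide binding signal by more than 50% relative to plate controls in a single-dose test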;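 note: His-tagged Mcl-1 with rhodamine Noxa BH3 peptide and terbium anti-His antibody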
Mcl1-Bid inh: Mcl-1/Bid interaction inhibition; hit rate 0.97% among 220,000; Q07820; inhibition, % at 21.7 µM; TR-FRET Mcl-1/Bid-Dy647 peptide binding, 1536-well;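 active = compounds that cut the binding signal by more than half at the single screening dose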;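 note: His-tagged Mcl-1 with europium anti-His antibody binding Bid BH3 peptide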
Bim-Mcl-1: inhibitors of Bim-Mcl-1 interaction, human | Q07820 | inhibition, % at 10 µM | hit rate 0.1% among 190,000 | Bead-based flow cytometry, Bim peptide-Mcl-1 binding; in the data active = inhibition above about 40%
Large screens that a line does not name were inactive; ! = not active in a repeat; [ ] = remark or other dose. Only some compounds are listed: those with a hit (about 3.5% of all), similar ones and a draw of the others.

CC(C)NS(=O)(=O)c1ccc(OCC(=O)Nc2ccc(F)cc2)cc1	Bim-Mcl-1 58
Nc1ccc2c(c1Cl)C(=O)c1ccc(N)c(Cl)c1C2=O	Mcl1-Noxa inh 86.5 (no result: Bim-Mcl-1)
CCOC(=O)c1sc(N=NC2=C(O)CCCC2=O)c(C(=O)OCC)c1C	Hck-Nef inh 51.4
O=C(NC1CCCCCCC1)c1ccc2c(c1)OCO2	eIF4E-4G inh 32.1
Cc1ccc(NC(=O)CN2C(=O)N/C(=C/c3ccco3)C2=O)cc1	Mcl1-Noxa inh 61
COn1c(C)c(C)c2c3nonc3ccc21	14-3-3 Bad PPI 95 (no result: Bim-Mcl-1)
Cc1ccc(NC(=O)CN2C(=O)N/C(=C/c3cccn3-c3ccc(C(=O)O)cc3)C2=O)cc1	eIF4E-4G inh 34, Mcl1-Noxa inh 102
Cc1ccc(NCC(=O)Nc2cccc(S(=O)(=O)N(C)C)c2)c(Cl)c1	none
CC(=O)/C(=N\Nc1ccccc1Cl)Sc1cccc2cccnc12	none
CCCn1c(SC(C)C(=O)O)nc2ccccc21 (stereo unspecified)	14-3-3 Bad PPI 83
CC1CCc2nn(CC(=O)Nc3ccc(F)cc3F)cc2C1 (stereo unspecified)	none
O=C/C(=C\Nc1ccc(C(=O)N2CCOCC2)cc1)c1nc2ccccc2o1	none
NC1=NC(=O)/C(=C/c2ccccc2OS(=O)(=O)c2ccc3ccccc3c2)S1	none
Cc1ccc(NC(=O)c2cc(-n3cnnc3)ccc2Cl)cc1	none
COc1cccc(Nc2ccccc2C(=O)O)c1	none
CN=c1scc(-c2cccs2)n1/N=C/c1ccc(O)c(O)c1O	Mcl1-Noxa inh 108
Cc1cccc(N2CCN(Cc3ccoc3)CC2)c1C	14-3-3 Bad PPI 73.7
COc1ccc2oc(-c3ccc(C)c(NC(=O)CSc4ccc(Cl)cc4)c3)nc2c1	Mcl1-Bid inh 54
COc1ccccc1NC(=O)c1ccc(S(=O)(=O)N(C)C)cc1	eIF4E-4G inh 38[fluorescence artefact?]
COc1cc(/C=C/C(=O)CC(=O)/C=C/c2ccc(O)c(OC)c2)ccc1O	Mcl1-Noxa inh 51
COc1ccc(-c2cc(C(F)(F)F)n3ncc(C(=O)N(C)Cc4ccccc4)c3n2)cc1	none
Cc1nc(=O)c(-c2ccccc2)c(C)n1CCCO	14-3-3 Bad PPI 90.0
NC(=O)c1sc(=S)n2c1[nH]c(=O)c1sccc12	none
NS(=O)(=O)c1ccc2nc(NC(=O)c3ccncc3)sc2c1	none
Cc1c(NC2=C(Cl)C(=O)N(c3ccccc3)C2=O)c(=O)n(-c2ccccc2)n1C	none
O=C(CSc1ccc(Cl)cc1)Nc1cc(-c2nc3ncccc3o2)ccc1Cl	none
C/C(=N\Nc1ccc(C(=O)c2c(C)cc3ccccn23)cc1[N+](=O)[O-])c1ccc(O)cc1	none (no result: Bim-Mcl-1)
O=C(CCSCc1ccc(Cl)cc1)NCc1cccnc1	none
CC(=O)Nc1ccc(OCC(=O)NCc2ccc3c(c2)OCO3)cc1	none
CC1=C(C(=O)OCCc2ccccc2)C(c2ccsc2)NC(=O)N1C (stereo unspecified)	none
CNC(=O)c1cc(Nc2nnc(-c3ccc(O)cc3)c3ccccc23)ccc1OC	none
Cc1ccc2nc(C)cc(Nc3ccc([N+](=O)[O-])cc3)c2c1	14-3-3 Bad PPI 76.9
O=C1CSC(c2ccncc2)N1Cc1ccco1 (stereo unspecified)	none
CCc1nnc(NC(=O)CSc2ccc(-c3nc4ccc(C)cc4[nH]3)cn2)s1	Mcl1-Noxa inh 57.8
O=C(O)CNC(=O)/C(=C/c1ccco1)NC(=O)/C=C/c1ccccc1	none
CC(=O)Nc1ccc2nc(NC(=O)c3ccc([N+](=O)[O-])s3)sc2c1	Mcl1-Noxa inh 73 (no result: Bim-Mcl-1)
COc1cccc(OC)c1C(=O)N1CCN(c2ccccn2)CC1	Mcl1-Bid inh 95
Nc1c2c(nc3ccc(Br)cc13)N(C1CCCCC1)CC2	Mcl1-Noxa inh 68.0
CCCCN(CC)CCNC(=O)c1cc2c(C)nc3ccccc3c2o1	Mcl1-Noxa inh 71
O=C(Nc1ccccc1)Nc1nc(-c2ccccc2)cs1	none (no result: Bim-Mcl-1)
Cc1cc(C)c2c(c1)[C@@H]1C=CC[C@@H]1[C@H](c1ccc(S(=O)(=O)N3CCOCC3)cc1)N2	Mcl1-Noxa inh 67
COc1ccccc1NC(=O)Cn1nnc(-c2ccccc2NC(=O)c2ccco2)n1	none
C/C=C\C=C/C(=O)Nc1cccc(C2=NOC3(C2)C[C@@H](C(N)=O)N(C(=O)c2ccccc2)C3)c1 (stereo partly specified)	Mcl1-Noxa inh 75 (no result: Bim-Mcl-1)
O=C(O)/C=C/c1cccc(OCc2ccccc2)c1	none
Cc1cc(C)n2nc(C(=O)Nc3ccc4c(c3)OCO4)nc2n1	Mcl1-Noxa inh 53.5
O=C(NCc1ccc(Cl)cc1)C(=O)NCC1OCCN1C(=O)c1cccs1 (stereo unspecified)	none
CCOC(=O)CC1C(=O)NCCN1C(=O)Nc1ccc(Cl)cc1 (stereo unspecified)	14-3-3 Bad PPI 73.3[fluorescence artefact?]
Cc1c(NC(=S)NC(=O)C2CCCCC2)c(=O)n(-c2ccccc2)n1C	none
CCC(CC)C(=O)Nc1cccc(S(=O)(=O)c2cccc(NC(=O)C(CC)CC)c2)c1	Bim-Mcl-1 44
Cc1cc2nc(-c3ccc(NC(=O)C(C)C)cc3)oc2cc1C	Mcl1-Bid inh 73
CN1CCN(C(=S)c2cn(Cc3ccc(Br)cc3)c3ccccc23)CC1	none
CCCCCCCCCCCCCCCC[n+]1ccc(/C=N/O)cc1	Hck-Nef inh 112.1, 14-3-3 Bad PPI 99.2[fluorescence artefact?], eIF4E-4G inh 70.0[fluorescence artefact?]
Cc1ccc(/C=C2/C(=O)c3ccc(C(=O)O)cc3C2=O)o1	Mcl1-Noxa inh 72
Cn1nc(SCC(=O)O)sc1=S	Mcl1-Bid inh 64
CCc1nnc(NS(=O)(=O)c2ccc(NC(=S)NC(=O)/C=C/c3ccc(F)cc3)cc2)s1	Mcl1-Noxa inh 61.2
CC(C)C(C)NC(=O)COc1ccc(S(=O)(=O)N2CCOCC2)cc1Cl (stereo unspecified)	none
COc1c(S(=O)(=O)NCCCN2CCOCC2)ccc(Cl)c1Cl	eIF4E-4G inh 86 (no result: Bim-Mcl-1)
CC1(C)C(=O)Nc2ccccc2N1C(=O)COc1ccc(S(=O)(=O)N2CCOCC2)cc1Cl	Mcl1-Noxa inh 56
Cc1ccc(CSCC(=O)NCc2ccco2)cc1	14-3-3 Bad PPI 89
O=C(COc1ccccc1)NCC(=O)Nc1cccc2ccccc12	none
CCOC(=O)C1C(c2cccc(F)c2)NC(=S)NC1(O)C(F)(F)F (stereo unspecified)	none
CCOc1ccc(C(=O)Nc2nnc(NC(=S)Nc3ccccc3)s2)cc1	Bim-Mcl-1 64.0
CC(C)(C)NC(=O)c1ccc(C(=O)NC(C)(C)C)cc1	none (no result: Bim-Mcl-1)
CCOC(=O)Cc1csc(NC(=O)c2ccc(Br)o2)n1	none
O=C(N/N=C/c1coc2ccccc2c1=O)c1cn(-c2ccccc2)nc1-c1ccccc1	none
CCCCCCc1cc2cc(C(=O)Nc3ccc(OC)cc3)c(=O)oc2cc1O	none
